B1: d4r1_design_ppi_144_dldesign_0_cycle1_af2pred (protein)
chain: DEEVKKAAKEAKEAAKEAEKLAKKDKSLKPLAEQAKKAAKYAEYYTKINPTLALNAAKAAKKIYEEMKKLA
B2: d4r1_design_ppi_77_dldesign_0_cycle1_af2pred (protein)
chain: MKEEEKALEKANEYIEKAEELAKKALENGEGDEVFSEAGKLLEKAVEEAEKNKENREEILKRVQEVRDLLREAVLKRLKAE
B3: d3r1_design_ppi_729_dldesign_0_cycle0_af2pred (protein)
chain: DEEKKAKEAAEEAIKAKEKLGTGKEVKKTADEAFAAAKKATPEQAKALYKKLLEWFKEEKAKAEAEIAAA
B4: d4r1_design_ppi_104_dldesign_0_cycle0_af2pred (protein)
chain: MSIEERLEELEKRLTEETKKEAEENLKRLEEVAKELAELDPELAPEAKKALEEAKKLFEDPEKIFEAAALARESLEEFEKRLKELKE
B5: d4r2_design_ppi_0_dldesign_0_cycle1_af2pred (protein)
chain: VAKELAKKFQKAIEALFEASTIEEVPEARAKVKEARKIAREGVENPETAKEKLEEGVKLVEKKAKEMEEKKKKEEEEKLK
B6: d4r2_design_ppi_27_dldesign_0_cycle0_af2pred (protein)
chain: SEEEKKKKEAEKKVEEAKKKLEEAKKFAKEGKKEEGAKKLEEVAKELDEKADEFFASGSEEYREAGAKLGSLSIRAKLYAEGLKAK
B7: d3r1_design_ppi_897_dldesign_0_cycle0_af2pred (protein)
chain: MEAKEKVKKLTEEAIKYAEEAGDKETAEEAKKGGEALLAGAKEAEELAKKNPVAGASLQEAVIKSAELFAKSIKEEVEKKK
B8: d4r1_design_ppi_144_dldesign_0_cycle0_af2pred (protein)
chain: DEETKKAVEEAKKAAKEAEEIAKKYPELKPLAEQAKKAAKYAEKYAKENPIAAKNAMKATKAIAEEMKKLA
B9: d4r1_design_ppi_171_dldesign_0_cycle1_af2pred (protein)
chain: MKEIEEAQKKYKEALEKLKEVGEEYYQAVLDAIKNKGIEEAVKTAEKLAKELEKEDPEKGKKAKEAAELLKEAKKLIEKVRKE
B10: d4r1_design_ppi_174_dldesign_0_cycle0_af2pred (protein)
chain: SMEEKEAAEKMKELNEIAYEEYERVVKEGTEEAAREAMRRIMEKAKEHPYKETALKYVEVTLKHLKEEVSPEAAKAAEEELKRELA
B11: d4r1_design_ppi_33_dldesign_0_cycle0_af2pred (protein)
chain: SEEEEKNAENLKKAAEELEKIAEEGIKKGASVEEIKKKLEEKGKEFAKKYPKNAKSYLELAKIVAKEAEKKLK
B12: d4r1_design_ppi_171_dldesign_0_cycle0_af2pred (protein)
chain: MEKIEEANKLLKKALELLKEVGEEYYKKVMEAIKTEGIDAAVEKAKEIAKELKKKDKEKGKIAEEAYKNLEKAKELIKEIYEE
B13: d3r1_design_ppi_897_dldesign_0_cycle1_af2pred (protein)
chain: MEALKAVEEKMKEAIEYAKKAGDEELAKEAEKRRKALLAGAERAVEVAKKNPVAGASLAQAVIKSAELASEYFKELVEKKK
B14: d4r1_design_ppi_339_dldesign_0_cycle0_af2pred (protein)
chain: SEKAEKAAKEAEEEAKKAKELAKEAAKLSPSYAAAFKKLAEAFKKAAKLLKEDYEKGLKEFKELKKSFELAKKAAAKAKAAAAA
B15: d4r2_design_ppi_24_dldesign_0_cycle1_af2pred (protein)
chain: SMEKEKEEELKNYAKQVAGKAFTYSDQLKEVAEKTGLEELKEKAEELEKLGKEALENPEKAKEYEAKAKEVFKEGRELYKKAK
B16: d4r1_design_ppi_310_dldesign_0_cycle0_af2pred (protein)
chain: MEAIEEMRKKKEEAIKEAEESNPEEGAKIMEEAMKEIQEIANKAIKSSSSEEAKKILEEHEKLVEELEKKKEELKKKAEEEKK
B17: d4r1_design_ppi_77_dldesign_0_cycle0_af2pred (protein)
chain: MKEKEEALKEAKKHLKEAEKLAEEAEKNGKGDELFSKLGKHLQEAAKYAEKNKENQEEINKELQKVAKKARDAILKVQKAR
B18: d4r2_design_ppi_27_dldesign_0_cycle1_af2pred (protein)
chain: GKEKEEKEKAEKIVEEAKKELEEAKEYGKKTTKEEGAEKLEEVAKKLKEKAEEFLATGKEEWKHAGAKLESLAIRAELYAKGLRRE
B19: d4r1_design_ppi_352_dldesign_0_cycle0_af2pred (protein)
chain: AAAEQNAKNLKEAEKAKKEAEEAKKLAKEDVAKGAEKLTEAAKKLAEIYEKASPEIQPYVAKELQEVAKAAQEAIKAKLEKDAA
B20: d3r1_design_ppi_851_dldesign_0_cycle0_af2pred (protein)
chain: DEVKKLLEEAKKLAEKAEELAKKGGSVEEVEKAAEKAQEAAVKAIKLAAKTEDGEKLTKEAGKYAQKATQAAAEAKEKAKKEA
B21: d3r1_design_ppi_981_dldesign_0_cycle1_af2pred (protein)
chain: MEEFAKEMEKWSEEAAKKYEEAKELAKKDPKEGVKVLEEAIKELEEKAKEYEKKGPYGKNIAKALNWLAKKFKELKKKIEAS
B22: d4r1_design_ppi_339_dldesign_0_cycle1_af2pred (protein)
chain: AEEAEKAAKEAEEKAKEAEELAKEAAKLHPTYAQAFELLAKAFKKAAELLKKDYKEGKKYFEELKESFERAKKALAIAKKEKAA
B23: d3r1_design_ppi_994_dldesign_0_cycle0_af2pred (protein)
chain: MEELEKVAKKILKEAKKRAEEAAKKGAESENGEEVFTKGLQETLEKASEEAEKAGLPDELAVKVLKEIVKYGNEVKKAALAARA
B24: d3r1_design_ppi_891_dldesign_0_cycle1_af2pred (protein)
chain: AEEALKEEMVKKAKEVAEKAAKAGYPEEAKQAAKAGAAFAPEKGEEIKKYAEEEIKKAEKEKEEKKKKEKEKKE
B25: d4r2_design_ppi_152_dldesign_0_cycle0_af2pred (protein)
chain: AAAAAEAEKAAAAATQKAEELAEKRGEEHGAEVGLKKYLENPEEAKKMGKEIYELGLKKYKELKKKEEEEK
B26: d3r1_design_ppi_985_dldesign_0_cycle1_af2pred (protein)
chain: EEAEKLLKEIKEKSEKAIKLAEEGKIEEAEKELQEALKIAQELAKKYPEAAPEAAKIVNKAATELEKKKEEQKKKLE
B27: d4r1_design_ppi_425_dldesign_0_cycle1_af2pred (protein)
chain: AAEAAAAAEKAAAAAGEKAGKAAAEHVAAGAKAGTLPQAVQDVLEQTSELKYKGDEVAAKAAYEAAREAAKAARAAA
B28: d3r1_design_ppi_728_dldesign_0_cycle1_af2pred (protein)
chain: DIRENIKKLAKELKKEAEKLSEYDPELAKKAIEYAKKAEAAKTAEEAAKYATKAAEYVEKAEELAKKKKEELEK
B29: d4r2_design_ppi_49_dldesign_0_cycle0_af2pred (protein)
chain: GKIEELKKKLKEAEKKLEEAKEKLNKAKAEAESYRIRAEANKENKEKYLKKAEEIEKEEIEKAKKEIEEYEKEKKEAEKKLKEAKE
B30: d4r2_design_ppi_53_dldesign_0_cycle1_af2pred (protein)
chain: EEAKARAEKAFARAKALKARAKELKAKGEELFANAPELGEESLKRGKVYKLQAEQYEARAEEAEALGKELAAA
B31: d4r1_design_ppi_104_dldesign_0_cycle1_af2pred (protein)
chain: MSIEERLEELEKRLYEEIKKKAEEYLEELEKESEKLAKLDPSLAEEAKKKYEEAKELYKDPETVYLSKSHAEENLEEVKKKIKELES
B32: d3r1_design_ppi_734_dldesign_0_cycle0_af2pred (protein)
chain: SSEEELKLLTGKNALEILPEILKEAEKLLKEAKKTGDKEKLKEAIKQAENAIAAAKAAAIVDPKKAEEYKKKAEKLKKEAEKLL
B33: d4r2_design_ppi_34_dldesign_0_cycle0_af2pred (protein)
chain: SGAGQAKMERNAALSSLRAAKANPALAEIAAEDAIEAAKRALAVPEASPEVKEEAERVRKEAEAVGAAAKAAKAA
B34: d4r2_design_ppi_48_dldesign_0_cycle1_af2pred (protein)
chain: DFTAKAAAQAKKYKAEAKANAADPEKVGEVLAKALKAANEAKEAGNPAAAAALKAAADEILKINRESLLKEET
B35: d3r1_design_ppi_859_dldesign_0_cycle1_af2pred (protein)
chain: ESELLKQVAEAVQQAVKAALKDPEEAKKVVEKALELDAEKAIEVAKSLAEAYKIAGNEEKAAAAKKVAELLEKLSKERK
B36: d4r1_design_ppi_219_dldesign_0_cycle1_af2pred (protein)
chain: AAEAEEYRKKAAEYIQELQELKTEIKATGTEEQAKKADEIWEEYKKKVKEAKEKYKDGTDLELAKALYKIAKENYEKLKELKE
B37: d4r2_design_ppi_24_dldesign_0_cycle0_af2pred (protein)
chain: KKEEEEKEKLKNFAKQASGKAEALSDQLKDVAEKTGSEELKEKAKKLEELGKEAEKNPELGKKKEEEAKKVHKEGKEYYKAKK
B38: d3r1_design_ppi_728_dldesign_0_cycle0_af2pred (protein)
chain: SLKESVDKKVEKLKEEAKKLAKYDPELAKKAIEYAEKAKKAKTLEEAGKYANKASEYIEEAEKKAKEKKEEEAK

Biological target: VTCN1, Q7Z7D3
Sequence (Q7Z7D3 whole entry): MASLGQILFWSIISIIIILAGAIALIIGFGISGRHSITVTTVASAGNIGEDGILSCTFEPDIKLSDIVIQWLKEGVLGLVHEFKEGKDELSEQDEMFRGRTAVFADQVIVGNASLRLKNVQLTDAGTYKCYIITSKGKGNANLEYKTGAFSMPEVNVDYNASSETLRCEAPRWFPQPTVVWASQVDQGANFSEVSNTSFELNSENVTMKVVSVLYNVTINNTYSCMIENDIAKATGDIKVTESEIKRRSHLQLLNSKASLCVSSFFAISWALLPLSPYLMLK

Binding in a display sort, inactive:
B1 not found, B2 not found, B3 not found, B4 not found, B5 not found, B6 not found, B7 not found, B8 not found, B9 not found, B10 not found, B11 not found, B12 not found, B13 not found, B14 not found, B15 not found, B16 not found, B17 not found, B18 not found, B19 not found, B20 not found, B21 not found, B22 not found, B23 not found, B24 not found, B25 not found, B26 not found, B27 not found, B28 not found, B29 not found, B30 not found, B31 not found, B32 not found, B33 not found, B34 not found, B35 not found, B36 not found, B37 not found, B38 not found
